# Records with an inconclusive call do not appear. Entries that show only a call come without a potency. Calls of active or inactive are those of the source. Unless noted, calls follow the shape of the dose curve; as a rule, active = well fitted curve in the direction sought with a large enough effect; inconclusive = small, poorly fitted or top-dose-only effect, or another doubt; inactive = no such curve, though single readings can be large; an effect the other way counts as inactive or inconclusive.
# Assays:
# [1] = S16 Schwann cell viability assay (CellTiter-Glo assay) (AID 624031); conditions: S16 rat Schwann cells viability, 24 h; series mostly up to 57.5 µM;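 also: cellular ATP luminescence as a viability measure; nearly all actives have a fitted effect of over 70% in size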
# Summary of the method: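 This viability control uses native rat S16 Schwann cells grown in DMEM plus 10% FBS. After a 24 h compound treatment at 37 °C, CellTiter-Glo luminescence reports ATP content, scaled against DMSO-treated and cell-free wells.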
# [2] = S16 Schwann cell PMP22 intronic element beta-lactamase assay (AID 624044; calls by dose curve; also: nearly all actives have a fitted effect of over 15% in size); conditions: S16 rat Schwann cells, PMP22 element beta-lactamase FRET, 24 h; series mostly up to 38.3 µM
# Summary of the method: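 Beta-lactamase reporter under a PMP22 intronic regulatory element in stable S16 rat Schwann cells; 24 h compound exposure. 460 nm blue signal normalized between DMSO (0%) and potassium clavulanate, with 535 nm FRET tracking viability; curves classed by r2 and response.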
# [3] = Cytotoxicity counterscreen for NFkB agonists and antagonists (AID 624476); conditions: NFkB reporter cell line viability counterscreen; series mostly up to 46.1 µM;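 also: cells exposed to compound for 48 hours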; also: potency is read from the fitted curve at half-maximal effect
# [4] = qHTS Assay for Identification of Small Molecule Agonists for NFkB Signaling Pathway. (AID 624478); conditions: NFkB pathway reporter cell assay, agonist mode, cells co-stimulated with 10 pM TNF alpha; series mostly up to 46.1 µM;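 also: compounds tested together with TNF alpha at its EC50 of 10 pM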
# Summary of the method: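 Compounds were added with 10 pM TNF alpha (EC50 level) to ME-180 NFkB-bla cells in low-serum Opti-MEM and incubated 5 hrs at 37 C. Beta-lactamase FRET read-out used 405 nm excitation and 460 and 530 nm emission.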
# [5] = qHTS Assay for Identification of Small Molecule Antagonists for NFkB Signaling Pathway. (AID 624479; calls by dose curve; also: potency is read from the fitted curve at half-maximal effect); conditions: NFkB pathway reporter cell assay, antagonist mode; series mostly up to 38.3 µM
# [6] = Cell Proliferation Assay against the TMD8 Cell Line (AID 651645); conditions: TMD8 DLBCL cell line proliferation/viability; at 46.1 µM (top of the series);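 also: cells exposed to compound for 48 h before reading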
# Summary of the method: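 TMD8 cells, 500/well in RPMI with 5% FBS, dosed immediately and grown 48 h at 37 C, 5% CO2. CellTiter-Glo luminescence normalised to DMSO 100% and 9.2 uM bortezomib (final) 0%.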
# [7] = Cell Proliferation Assay against the HBL1 Cell Line (AID 651646); conditions: HBL1 DLBCL cells; at 46.1 µM (top of the series);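 also: cells exposed to compound for 48 h before reading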
# Summary of the method: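 CellTiter-Glo luminescence after 48 h compound exposure at 37C gives percent activity, with DMSO as 100% and 9.2 uM bortezomib final as 0%. Cells: 500 log-phase HBL1 per well, RPMI plus 5% FBS.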
# [8] = Cell Proliferation Assay against the TMD8 Cell Line (Caspase readout at 16 hrs) (AID 651712); conditions: TMD8 lymphoma cells, caspase activation luminescence; series mostly up to 46.1 µM; also: potency is read from the fitted curve at half-maximal effect
# Summary of the method: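 Caspase-Glo luminescence measured apoptosis after a 16 h, 37 C compound exposure of TMD8 cells (500 cells/well, 5% FBS RPMI). DMSO set 0% and bortezomib at 9.2 uM final set 100% activity.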
# [9] = Cell Proliferation Assay against the TMD8 Cell Line (Caspase readout at 8 hrs) (AID 651713); conditions: TMD8 lymphoma cells, caspase activation luminescence; series mostly up to 46.1 µM; also: potency is read from the fitted curve at half-maximal effect
# Summary of the method: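 Apoptosis read-out: Caspase-Glo luminescence after 8 h compound exposure of TMD8 lymphoma cells at 37C, 5% CO2. Signals were normalized as percent activity between DMSO and bortezomib (9.2 uM final) controls.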
# [10] = target: Glutaminase kidney isoform, mitochondrial (Homo sapiens) (UniProt O94925); assay: qHTS for Inhibitors of Glutaminase (GLS): LOPAC Validation (AID 624146); conditions: glutaminase enzyme activity inhibition; series mostly up to 46.1 µM;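 also: glutamate product detected by oxidase and peroxidase coupled Amplex red fluorescence gain; nearly all actives have a fitted effect of over 60% in size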
# Summary of the method: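 Assay buffer: 45 mM KH2PO4 pH 8.2, 0.02% Tween-20. hKGA acts on L-glutamine (1 mM solution added); product glutamate is reported by an oxidase/peroxidase Amplex Red coupling, with fluorescence taken at baseline and 30 min.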
# [11] = qHTS of Trypanosoma Brucei Inhibitors: LOPAC Validation (AID 624147); conditions: purified enzyme assay, luminescence, 45 min; series mostly up to 57.5 µM
# Summary of the method: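 Screened from lowest to highest concentration, compounds were pinned into TbPYK/substrate mixtures, and ADP (130 uM final) was added. Plates sat at room temperature for 45 min prior to Kinase-Glo Plus detection by luminescence.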
# [12] = target: Glucagon-like peptide 1 receptor (Homo sapiens) (UniProt P43220); assay: qHTS of GLP-1 Receptor Agonists: LOPAC Validation (AID 624148); conditions: GLP-1R agonist cell assay; series mostly up to 46.1 µM;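 also: luminescence from a luciferase reporter switched on by cAMP; higher luminescence signal means agonism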
# Summary of the method: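 Agonism scored as increased luciferase luminescence driven by cAMP in HEK293 clones carrying GLP-1R. Cells settled 12 hours, received compound for 4-6 hr at 37 deg C, 5% CO2, and were read after 12 min detection reagent at RT.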
# [13] = qHTS of Nrf2 Activators: LOPAC Validation (AID 624149); conditions: Nrf2/ARE reporter cell assay; series mostly up to 46.1 µM
# Summary of the method: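 Luciferase signal from ARE activation, read with Steady-Glo after 30 min at room temperature. Compounds were pin-transferred onto AREc32_Fluc cells (1000/well, OPTI-MEM/5% FBS, seeded overnight) and left 24 hr at 37 deg C.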
# [14] = HTS Assay for Allosteric Antagonists of the Human D2 Dopamine Receptor: Hit Validation in HTRF (AID 624455); conditions: Cells stably expressing D1 dopamine receptor, inhibition mode; series mostly up to 46.1 µM;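 also: stable D1 dopamine receptor cell line scored for blocking the D1 response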
# Summary of the method: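 Inhibition of the D1-mediated response was measured by HTRF. Cells used were a line stably expressing the D1 dopamine receptor.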
# Chain of Glutaminase kidney isoform, mitochondrial (Homo sapiens) (O94925 whole entry, looked up, canonical isoform): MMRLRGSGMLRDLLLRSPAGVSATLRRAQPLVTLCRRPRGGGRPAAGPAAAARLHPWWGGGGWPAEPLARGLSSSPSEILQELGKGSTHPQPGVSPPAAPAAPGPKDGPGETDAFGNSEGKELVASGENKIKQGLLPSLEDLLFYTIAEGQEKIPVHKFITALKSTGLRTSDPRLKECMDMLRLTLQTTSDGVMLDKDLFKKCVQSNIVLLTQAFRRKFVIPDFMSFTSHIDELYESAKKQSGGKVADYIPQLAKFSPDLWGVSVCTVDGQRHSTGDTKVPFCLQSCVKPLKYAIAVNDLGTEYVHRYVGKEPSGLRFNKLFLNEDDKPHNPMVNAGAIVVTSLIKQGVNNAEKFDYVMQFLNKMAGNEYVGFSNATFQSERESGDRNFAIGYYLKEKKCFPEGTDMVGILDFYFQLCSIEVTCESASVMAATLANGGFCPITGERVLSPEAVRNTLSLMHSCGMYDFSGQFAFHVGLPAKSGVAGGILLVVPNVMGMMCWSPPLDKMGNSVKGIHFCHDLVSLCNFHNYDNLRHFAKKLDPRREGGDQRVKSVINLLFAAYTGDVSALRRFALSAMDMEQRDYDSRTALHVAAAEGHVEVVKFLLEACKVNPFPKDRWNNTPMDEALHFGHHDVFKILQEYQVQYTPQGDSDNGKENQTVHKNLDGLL
# Chain of Glucagon-like peptide 1 receptor (Homo sapiens) (P43220 whole entry, looked up): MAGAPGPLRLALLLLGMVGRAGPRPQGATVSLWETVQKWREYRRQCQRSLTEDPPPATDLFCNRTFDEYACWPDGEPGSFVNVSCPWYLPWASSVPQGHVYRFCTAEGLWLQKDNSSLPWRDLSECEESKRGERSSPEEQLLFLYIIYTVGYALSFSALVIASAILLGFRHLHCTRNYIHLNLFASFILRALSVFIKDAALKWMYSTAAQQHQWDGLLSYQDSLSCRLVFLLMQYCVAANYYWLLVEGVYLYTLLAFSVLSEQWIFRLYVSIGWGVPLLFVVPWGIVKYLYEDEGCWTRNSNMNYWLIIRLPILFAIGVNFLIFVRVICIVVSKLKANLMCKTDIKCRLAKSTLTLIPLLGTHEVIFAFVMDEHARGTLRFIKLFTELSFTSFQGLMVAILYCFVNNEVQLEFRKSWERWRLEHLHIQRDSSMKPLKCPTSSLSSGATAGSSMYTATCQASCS
compound,measurement,setting,value
N#CC(c1ccc(Cl)cc1)c1c(Cl)cc(-n2ncc(=O)[nH]c2=O)cc1Cl (centres undefined),outcome,[1],inactive
same,Potency,[2],inactive
COc1cccc(OC)c1-c1cc(C(=O)NC2(C(=O)O)C3CC4CC(C3)CC2C4)nn1-c1ccnc2cc(Cl)ccc12 (centres undefined),Potency,[3],14.8 µM (active)
same,outcome,[4],inactive
same,Potency,[5],16.8 µM (active)
same,viability (% of control),[6],69%
same,"viability, percent of control",[7],3.08%
same,Potency,[8],23.5 µM (active)
C=C1c2cccc(O)c2C(O)=C2C(=O)[C@@]3(O)C(O)=C(C(N)=O)C(=O)[C@@H](N(C)C)[C@@H]3[C@@H](O)[C@H]12,Potency,[2],inactive
CCC=CC[C@H]1C(=O)CC[C@@H]1CC(=O)OC,Potency,[3],inactive
same,outcome,[4],inactive
same,Potency,[5],inactive
same,viability (% of control),[6],114%
same,"viability, percent of control",[7],109%
same,Potency,[8],inactive
same,Potency,[9],inactive
CN1C(=O)C(Cc2c[nH]c3ccccc23)NC1=S (centres undefined),Potency,[3],inactive
same,outcome,[4],inactive
same,Potency,[5],inactive
same,viability (% of control),[6],80.6%
same,"viability, percent of control",[7],98.6%
same,Potency,[8],inactive
same,Potency,[9],inactive
NS(=O)(=O)c1cc(Cl)c(Cl)c(S(N)(=O)=O)c1,outcome,[1],inactive
CN1CCN2c3ncccc3Cc3ccccc3C2C1 (centres undefined),outcome,[1],inactive
same,Potency,[2],inactive
O=C1CN2Cc3c(ccc(Cl)c3Cl)N=C2N1,Potency,[3],inactive
same,outcome,[4],inactive
same,Potency,[5],inactive
Fc1ccc(C(c2ccc(F)cc2)N2CCN(CC=Cc3ccccc3)CC2)cc1,Potency,[2],inactive
Clc1ccc(COC(Cn2ccnc2)c2ccc(Cl)cc2Cl)c(Cl)c1 (centres undefined),outcome,[1],inactive
same,Potency,[2],inactive
COc1ccc2c(c1)CC[C@H]1[C@@H]2CC[C@]2(C)[C@@H](NCCCCCCN3C(=O)C=CC3=O)CC[C@H]12,Potency,[3],inactive
same,outcome,[4],inactive
same,Potency,[5],inactive
same,viability (% of control),[6],15.9%
same,"viability, percent of control",[7],33.1%
COc1cc2c(cc1OC)CC(=O)N(CCCN(C)C[C@H]1Cc3cc(OC)c(OC)cc31)CC2,outcome,[1],inactive
same,Potency,[3],inactive
same,outcome,[4],inactive
same,Potency,[5],inactive
same,viability (% of control),[6],108%
same,"viability, percent of control",[7],122%
same,Potency,[8],inactive
same,Potency,[9],inactive
CS(=O)(=O)c1ccc(C2=C(c3ccccc3)C(=O)OC2)cc1,outcome,[1],inactive
same,Potency,[2],inactive
CCNC(=O)c1noc(-c2cc(C(C)C)c(O)cc2O)c1-c1ccc(CN2CCOCC2)cc1,Potency,[3],inactive
same,outcome,[4],inactive
same,Potency,[5],0.0009 µM (active)
same,viability (% of control),[6],7.59%
same,"viability, percent of control",[7],47.2%
N#Cc1c(N(CC(=O)O)CC(=O)O)sc(C(=O)O)c1CC(=O)O,outcome,[1],inactive
same,Potency,[2],inactive
Cc1csc(-c2nnc(Nc3ccc(Oc4ncccc4-c4ccnc(N)n4)cc3)c3ccccc23)c1,Potency,[3],inactive
same,outcome,[4],inactive
same,Potency,[5],1.06 µM (active)
same,viability (% of control),[6],4.09%
same,"viability, percent of control",[7],63.2%
same,Potency,[8],23.5 µM (active)
Nc1ccc(-c2ccc3ncc4ccc(=O)n(-c5cccc(C(F)(F)F)c5)c4c3c2)cn1,Potency,[3],0.833 µM (active)
same,outcome,[4],inactive
same,Potency,[5],4.73 µM (active)
same,viability (% of control),[6],9.02%
same,"viability, percent of control",[7],8.06%
same,Potency,[8],0.118 µM (active)
C[C@@H](O[C@H]1OCCN(Cc2n[nH]c(=O)[nH]2)[C@@H]1c1ccc(F)cc1)c1cc(C(F)(F)F)cc(C(F)(F)F)c1,Potency,[3],29.6 µM (active)
same,outcome,[4],inactive
same,Potency,[5],23.7 µM (active)
COc1ccnc(CS(=O)c2nc3ccc(OC(F)F)cc3[nH]2)c1OC (centres undefined),outcome,[1],inactive
same,Potency,[2],inactive
OCCn1cc(-c2ccc3c(c2)CCC3=NO)c(-c2ccncc2)n1,Potency,[3],inactive
same,outcome,[4],inactive
same,Potency,[5],inactive
same,viability (% of control),[6],80.7%
same,"viability, percent of control",[7],133%
same,Potency,[8],inactive
same,Potency,[9],inactive
Cc1cc2nc3c(=O)[nH]c(=O)nc-3n(CC(O)C(O)C(O)CO)c2cc1C (centres undefined),outcome,[1],inactive
same,Potency,[2],inactive
NCC1CCC(C(=O)O)CC1 (centres undefined),outcome,[1],inactive
same,Potency,[2],inactive
CCC(=O)N1CCN(c2ccc(-n3c(=O)ccc4cnc5ccc(-c6cnc7ccccc7c6)cc5c43)cc2C(F)(F)F)CC1,Potency,[3],13.2 µM (active)
same,outcome,[4],inactive
same,Potency,[5],5.3 µM (active)
same,viability (% of control),[6],3.32%
same,"viability, percent of control",[7],4.82%
same,Potency,[8],18.7 µM (active)
same,Potency,[9],inactive
C=CCc1cccc(C=NNC(=O)CN2CCN(Cc3ccccc3)CC2)c1O,outcome,[10],inactive
same,outcome,[11],inactive
same,outcome,[12],inactive
same,outcome,[13],inactive
same,outcome,[14],inactive
CC(C)Oc1cc(Nc2nc(N[C@@H](C)c3ccc(F)cn3)ncc2Cl)[nH]n1,Potency,[3],2.96 µM (active)
same,outcome,[4],inactive
same,Potency,[5],14.9 µM (active)
same,viability (% of control),[6],0.843%
same,"viability, percent of control",[7],13.4%
same,Potency,[8],inactive
Cc1ccc(NC(=O)c2ccc(CN3CCN(C)CC3)cc2)cc1Nc1nc(-c2cccnc2)cs1,Potency,[3],inactive
same,outcome,[4],inactive
same,Potency,[5],16.8 µM (active)
same,viability (% of control),[6],8.7%
same,"viability, percent of control",[7],11%
same,Potency,[8],inactive
same,Potency,[9],23.5 µM (active)
COc1nc(C)cnc1NS(=O)(=O)c1cccnc1-c1ccc(-c2nnco2)cc1,Potency,[3],inactive
same,outcome,[4],inactive
same,Potency,[5],inactive
same,viability (% of control),[6],116%
same,"viability, percent of control",[7],92.3%
same,Potency,[8],inactive
same,Potency,[9],inactive
COc1cc2nccc(Oc3ccc(NC(=O)Nc4cc(C)on4)c(Cl)c3)c2cc1OC,Potency,[3],inactive
same,outcome,[4],inactive
same,Potency,[5],16.8 µM (active)
same,viability (% of control),[6],6.06%
same,"viability, percent of control",[7],26.7%
